Rab9 prom act = activates the Rab9 promoter | Huh7 Rab9 promoter-luciferase reporter, luminescence, 24 h | Potency, µM (highest dose often 9.22 µM), for the others: at the highest dose activation, negative = inhibition, actives largely listed as activators | hit rate 2.8% among 320,000; note: % of control where 0% means no effect; nearly all actives have a fitted effect of over 60% in size
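Using Huh7 cells stably transfected with Rab9 promoter–luciferase, compounds were incubated 24 h at 37 °C, 5% CO2; luciferase luminescence was read 10 min after reagent addition.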
FLuc modulator = inhibits or activates purified firefly luciferase, miR-21 counter-screen; P08659; purified FLuc, Km substrates, luminescence inhibition; Potency, µM (titrated, usually from 57.5 µM), for inactives: top-dose activity change, negative = inhibition, hits mostly inhibitors; hit rate 6.9% among 360,000; AID 588342;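 note: plate controls were vehicle for no effect and reference inhibitor for full effect; nearly all actives have a fitted effect of over 55% in size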
Target sequence (P08659 whole entry, looked up): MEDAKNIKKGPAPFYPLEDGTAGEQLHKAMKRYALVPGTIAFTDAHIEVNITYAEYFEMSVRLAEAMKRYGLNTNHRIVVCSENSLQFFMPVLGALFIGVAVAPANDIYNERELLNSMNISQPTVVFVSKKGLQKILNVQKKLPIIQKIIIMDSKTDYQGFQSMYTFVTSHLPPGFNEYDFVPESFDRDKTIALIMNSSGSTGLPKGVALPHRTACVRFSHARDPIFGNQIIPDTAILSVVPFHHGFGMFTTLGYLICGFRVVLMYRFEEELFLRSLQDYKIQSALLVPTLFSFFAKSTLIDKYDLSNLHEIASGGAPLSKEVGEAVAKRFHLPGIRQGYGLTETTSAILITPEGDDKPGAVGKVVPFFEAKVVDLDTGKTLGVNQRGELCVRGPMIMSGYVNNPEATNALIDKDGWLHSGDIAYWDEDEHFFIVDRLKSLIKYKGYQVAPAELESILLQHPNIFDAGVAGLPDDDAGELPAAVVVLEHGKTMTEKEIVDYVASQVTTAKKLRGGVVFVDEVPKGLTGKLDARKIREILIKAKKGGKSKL
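Biochemical qHTS of compounds, final roughly 60 µM downward over six points, against 10 nM purified firefly luciferase using Km concentrations of substrates (10 uM D-luciferin, 10 uM ATP) in Tris acetate pH 7.5 buffer; luminescence output.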
NPC1 prom act = activates the NPC1 promoter; Potency, µM (series often up to 9.22 µM), inactives show at the top dose activation, usual class: activators; Huh7 NPC1 promoter luciferase reporter, 24 h; AID 485313; hit rate 2.4% among 320,000; note: % of control where 0% means no effect; nearly all actives have a fitted effect of over 60% in size
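Quantitative HTS used a cell-based reporter: Huh7 cells stably bearing the NPC1 promoter upstream of luciferase were treated with compounds for 24 h, and promoter activation was read as luminescence.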
ELG1 genotoxic = inducers of genotoxicity in HEK293T ELG1-luciferase cells | AID 504466 | hit rate 1.3% among 330,000 | HEK293T ELG1-luciferase reporter, luminescence, 16 h | Potency, µM (series often up to 46 µM), inactives show top-dose activity change, positive = activation, usual class: activators; note: % of control where 0% means no effect; nearly all actives have a fitted effect of over 60% in size
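Luminescence read-out: rising ELG1-luciferase signal, reflecting elevated ELG1 protein under genetic stress, flags genotoxic compounds. Cells were treated for 16 hr at 37 °C before ONE-Glo detection.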
SMN2 splice up = enhancers of SMN2 splice variant expression. hit rate 2.8% among 210,000. HEK293 SMN2-luciferase splicing reporter, luminescence, 30-36 h. AID 1458. Potency, µM (doses to about 46.1 µM), for the others: at the highest dose activity change, positive = activation, actives largely listed as activators; note: % of control where 0% means no effect; nearly all actives have a fitted effect of over 55% in size
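qHTS luciferase splicing reporter: luminescence rises when SMN2 exon 7 is included in transfected HEK293 cells. Compound exposure lasted 30-36 h at 37C, with 4.5 mM final sodium butyrate as control, followed by a ONE-Glo read.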
KinaseGlo FLuc = blocks Kinase-Glo luciferase, a counter-screen artifact; Q27757; Kinase-Glo luciferase, ATP luminescence, 8 min; Potency, µM (doses to about 38.3 µM), for inactives: at the highest dose activity change, negative = inhibition, usual class: inhibitors; hit rate 0.28% among 200,000; AID 1379; note: % is set by controls: 0 for no effect and ±100 for the full control effect; nearly all actives have a fitted effect of over 60% in size
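Inhibition of Kinase-Glo luciferase light generation was assessed at 10 uM ATP in pH 7.2 imidazole buffer, with luminescence measured after eight minutes at ambient temperature.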
The depositor's hits bear a star; ? = inconclusive; . = not tested or not shown; [ ] = dose if it differs, or a comment. Compounds with a hit are over-represented: about 7.3% of the library has one in this group of screens. Calls come from the whole dose curve; as a rule, active = well fitted curve in the direction sought with a large enough effect; inconclusive = small, poorly fitted or top-dose-only effect, or another doubt; inactive = no such curve, though single readings can be large; an effect the other way counts as inactive or inconclusive. Potency is the fitted concentration of half-maximal effect.

SMILES	Rab9 prom act	FLuc modulator	NPC1 prom act	ELG1 genotoxic	SMN2 splice up	KinaseGlo FLuc
COc1ccc(/C=C2\SC(=S)N(CCC(=O)NC3C=CS(=O)(=O)C3)C2=O)cc1 (stereo unspecified)	-7.9%	5.36µM*	2.4%	12.2%	.	.
Nc1[nH]ncc1S(=O)(=O)c1ccccc1	-4.0%[1.84 µM]	6.4%	-6.2%	-3.7%	.	.
Cc1cc(C(=O)CCl)c(C)n1-c1cccc(S(=O)(=O)N2CCOCC2)c1	-0.7%	5.8%	-2.3%	15.7%	-43.6%	0.1%
CCOC(=O)C(C)N1C(=O)S/C(=C/c2cc(C)n(-c3ccccn3)c2C)C1=O (stereo unspecified)	2.24µM*	8.49µM*	2.51µM*	?	29.3%	-3.1%
CCOc1ccc2nc(N3CCC(C(=O)N4CCN(c5ncccn5)CC4)CC3)sc2c1	17.4%	12µM*	?	-0.5%	.	.
CCCC(=O)N1CCN(c2nc3ccccc3s2)CC1	1.12µM*	7.57µM*	1.41µM*	?	.	.
O=C(NC1=NCCS1)c1ccc(OCC2CCCO2)cc1 (stereo unspecified)	0.355µM*	?	0.398µM*	?	10µM*	-6.3%
COc1ccc(S(=O)(=O)Nc2cccc(-c3ccc(N4CCC(C)CC4)nn3)c2)cc1OC	.	0.426µM*	.	.	.	.
N#CC1=C2SCN(Cc3ccccc3)CN2C(=O)CC1c1ccccc1F (stereo unspecified)	2.3%	-14.2%	1.3%	-0.6%	1.6%	-4.9%
O=C(NCCc1cccs1)c1ccc(Cn2c(SCc3ccc(F)cc3)nc3cccnc32)cc1	.	2.13µM*	.	.	18.9%	.
CC1(C)CC(=O)C(C(C2=C(O)CC(C)(C)CC2=O)c2cccs2)C(=O)C1 (stereo unspecified)	-1.2%	16.9µM*	-4.4%	3.0%	.	.
CSc1ccc(CNc2ccc(Cl)cc2)cc1	?	15.1µM*	24.5%	26.9%	15.0%	-3.1%
CCc1cc(C(=O)Nc2nc(-c3ccccn3)cs2)sc1C	23.6%	12µM*	23.8%	5.4%	.	.
C=CCn1c(SCC(=O)NC(=O)NCCC)nnc1C1CCCCC1	0.4%	-1.1%	-4.1%	-2.7%	-3.8%	-3.7%
Clc1nc2ccccc2cc1-c1nnn(-c2ccccc2)n1	1.58µM*	2.39µM*	3.16µM*	16.4µM*	.	.
Cc1cccc(NC(=O)c2oc3ccccc3c2NC(=O)c2cc(=O)c3cc(Cl)ccc3o2)c1	.	-2.2%	.	.	-2.0%	.
O=C(/C=C/c1ccc(O)cc1)c1ccccc1O	.	.	.	.	-114.7%	4.47µM*
CCC1Sc2ccccc2N(CC(=O)NC2CCCC2)C1=O (stereo unspecified)	6.1%	1.3%	-3.1%	-0.8%	-2.1%	3.9%
COc1ccc(C(=O)Nc2nc3ccccc3s2)cc1	0.282µM*	0.239µM*	0.631µM*	-4.7%	.	.
CCCC(CCC)=NNC(=O)CN(Cc1ccccc1)S(=O)(=O)c1ccccc1	-2.7%	11.1%	-8.0%	-0.8%	27.7%[1.84 µM]	-1.3%
COc1ccc(NC(=S)N(CCO)Cc2ccccc2)cc1	23.0%	?	0.3%	7.6%	23.1%	2.7%
CN(C(=O)c1cccc(C(=O)N(C)c2ccccc2)c1)c1ccccc1	-5.8%	-1.7%	-0.5%	-2.8%	.	.
Cc1ccc(C(=O)O/N=C2\CCCc3ccccc32)cc1	-0.3%	0.169µM*	15.0%	0.1%	-1.1%	-23.6%
O=C(CSc1ccc(-c2ccc(-n3cccn3)cc2)nn1)Nc1ccccc1F	1.8%	0.601µM*	13.5%	?	.	.
O=c1cnc2ccccc2n1Cc1ccc(Br)cc1	18.5%	26.9µM*	5.6%	5.8%	.	.
SMILES	Rab9 prom act	FLuc modulator	NPC1 prom act	ELG1 genotoxic	SMN2 splice up	KinaseGlo FLuc
Cc1ccc(C(=O)CC(=O)c2ccc(C)cc2O)cc1	?	16.9µM*	?	4.6%	.	.
Cc1ccccc1NC(=O)/C(C#N)=C/c1ccc(Cl)cc1Cl	.	-13.5%	.	.	2.3%	.
COC(=O)CNC(=S)NC(=O)c1ccc(C(C)(C)C)cc1	-1.5%	13.5µM*	-1.2%	5.2%	2.4%	-2.5%
O=C(NCc1ccco1)c1cccc2c1C(=O)c1ccc(N3CCCC3)cc1S2(=O)=O	.	.	.	-5.3%	.	.
CCOc1ncccc1C(=O)OCC(=O)NCCc1ccccc1	-1.1%	6.6%	1.6%	-0.7%	2.7%	4.2%
COc1ccc(-c2cc3ccccc3cn2)cc1	0.631µM*	0.849µM*	0.631µM*	2.59µM*	.	.
Cc1cccc(-n2ncc3c(N4CC(C)CC(C)C4)ncnc32)c1 (stereo unspecified)	1.58µM*	5.36µM*	2.24µM*	2.59µM*	?	0.4%
Cc1nc(-c2ccc(O)c(O)c2)cs1	28.9%	-17.8%	-6.9%	22.6%	2.0%	-4.6%
CCOc1ccc(-c2cc(C(=O)N3CCN(c4cccc(C)c4)C(C)C3)c3ccccc3n2)cc1 (stereo unspecified)	.	2.39µM*	.	.	.	.
O=C(c1ccc2nc(N3CCOCC3)sc2c1)N1CCN(C(=O)c2ccco2)CC1	1.7%	4.1%	-1.0%	12.7%	-7.3%	1.2%
COc1ccccc1NC=C1C(=O)OC(C)(C)OC1=O	9.0%	10.7µM*	-4.3%	-0.4%	8.8%	6.9%
Cc1ccccc1NC(=O)c1sc2nc3n(c(=O)c2c1C)CCC3	.	-3.1%	.	.	.	.
O=C(Nc1nc(-c2ccccn2)cs1)c1ccc([N+](=O)[O-])o1	-31.5%	?	0.7%	5.9%	.	.
O=C(CCCN1C(=O)c2cccc3cccc(c23)C1=O)NC1CCS(=O)(=O)C1 (stereo unspecified)	2.7%	4.78µM*	0.9%	-9.3%	.	-0.7%
O=C(CSc1ccc(-c2ccccc2)nn1)N1CCOCC1	17.7%	-17.3%	17.4%	?	6.31µM*	-22.7%
COC(=O)Nc1ccc(OCc2ccccc2)cc1	2.82µM*	-0.5%[2.3 µM]	?	?	12.6µM*	-6.8%
Cc1ccc(S(=O)(=O)N2CCN(C(C)C)CC2)cc1	-1.3%	-1.4%	-1.7%	0.4%	5.8%	-1.0%
Nc1c(Cl)ncnc1N/N=C/c1ccc(O)cc1	20.0%	13.5µM*	-3.3%	?	.	.
COc1cc(/C=C2\CCc3ccccc3C2=O)cc(OC)c1OC	-2.0%	?	1.3%	0.3%	-35.2%	1.3%
COc1ccc(Cl)cc1-n1nnc(-c2nc(-c3ccccc3)no2)c1C	.	15.1µM*	.	.	.	.
CN(Cc1ccco1)C(=O)Cn1c(=O)oc2cc(S(=O)(=O)NCc3ccccc3)ccc21	-7.0%	-0.2%	-1.9%	-4.7%	-4.2%	2.0%
CCCn1c(N2CCN(Cc3ccc(Cl)cc3)CC2)nc2ccccc21	-16.8%	5.7%	-0.4%	-5.2%	.	-3.5%
CSc1cccc(NC(=S)N2CCC(c3ccccc3)C2)c1 (stereo unspecified)	13.8%	15.1µM*	18.5%	13.2%	.	.
